Data: PubChem BioAssay (NCATS)
Records with an inconclusive call do not appear. The source made the active and inactive calls. The call rests on the fitted dose curve; in most records, active means well fitted inhibition curve with a large enough effect; inconclusive means small, poorly fitted or top-dose-only effect; inactive means no such curve, though single readings can be large or run the other way.

molecular target: Rap guanine nucleotide exchange factor 4 (Homo sapiens) (UniProt Q8WZA2); experiment: Confirmatory qHTS for antagonist of cAMP-regulated guanine nucleotide exchange factor 4 (EPAC2) (AID 1645885); conditions: EPAC2 Rap1B-BODIPY-GDP exchange fluorescence, biochemical; series mostly up to 114 µM; activity change, negative = inhibition: at the top concentration; further: nearly all actives have a fitted effect of over 25% in size
Sequence (Q8WZA2 whole entry, looked up): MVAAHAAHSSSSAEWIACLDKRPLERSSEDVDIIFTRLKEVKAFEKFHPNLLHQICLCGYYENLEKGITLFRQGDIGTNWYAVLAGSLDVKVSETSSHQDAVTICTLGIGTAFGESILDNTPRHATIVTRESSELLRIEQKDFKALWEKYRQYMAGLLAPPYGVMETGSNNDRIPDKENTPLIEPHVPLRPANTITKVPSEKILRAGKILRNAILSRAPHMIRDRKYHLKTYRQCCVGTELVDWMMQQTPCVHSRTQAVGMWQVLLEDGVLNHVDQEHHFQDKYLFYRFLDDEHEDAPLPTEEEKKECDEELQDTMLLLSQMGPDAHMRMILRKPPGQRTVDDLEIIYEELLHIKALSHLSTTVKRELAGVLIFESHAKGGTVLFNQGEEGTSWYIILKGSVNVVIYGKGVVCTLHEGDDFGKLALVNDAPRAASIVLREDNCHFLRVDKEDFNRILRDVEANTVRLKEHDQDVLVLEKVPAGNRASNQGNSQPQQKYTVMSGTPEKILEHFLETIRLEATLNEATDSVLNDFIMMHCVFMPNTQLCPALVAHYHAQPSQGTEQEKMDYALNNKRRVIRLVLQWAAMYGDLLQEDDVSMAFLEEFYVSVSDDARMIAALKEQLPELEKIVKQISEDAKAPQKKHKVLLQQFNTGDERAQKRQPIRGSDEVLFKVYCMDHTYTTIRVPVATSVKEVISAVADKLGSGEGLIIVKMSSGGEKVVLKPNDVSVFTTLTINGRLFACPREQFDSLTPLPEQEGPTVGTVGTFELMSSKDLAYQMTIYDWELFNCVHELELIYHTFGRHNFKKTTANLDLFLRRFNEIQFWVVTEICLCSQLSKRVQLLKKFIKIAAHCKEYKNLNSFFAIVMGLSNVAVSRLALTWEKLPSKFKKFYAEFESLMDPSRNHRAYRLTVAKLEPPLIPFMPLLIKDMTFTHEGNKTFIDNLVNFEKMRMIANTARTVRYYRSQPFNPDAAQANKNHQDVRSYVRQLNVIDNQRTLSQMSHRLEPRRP
On the % scale 0 is the no-effect control and ±100 the full control effect; potency means the concentration at half of the fitted maximal effect.

Row | SMILES | Potency | activity change, negative = inhibition | outcome
1 | Nc1ccc2nonc2c1[N+](=O)[O-] | 47.8 µM (active) |  | 
2 | Cn1cccc1/C=C1\C(=O)NC(=O)N(Cc2ccccc2)C1=O |  | -5.74% (inactive) | 
3 | Cn1cc(/C=C2\C(=O)NC(=O)N(c3ccccc3)C2=O)c2ccccc21 | 95.3 µM (active) |  | 
4 | O=c1[nH]c(=S)n(-c2ccccc2F)c(O)c1C=Nc1ccc(N2CCOCC2)cc1 |  | -15.3% [at 12.7 µM] (inactive) | 
5 | Cc1cc(/C=C2\C(=O)NC(=O)N(Cc3ccccc3Cl)C2=O)c(C)n1-c1ccc(C(=O)O)cc1 |  | -6.02% [at 12.7 µM] (inactive) | 
6 | Cc1cccc(-n2c(O)c(/C=C/C=Nc3ccccc3)c(=O)[nH]c2=O)c1 | 33.8 µM (active) |  | 
7 | O=C1CN=C(c2ccccc2)c2cc(Cl)ccc2N1Cc1ccc(Cl)cc1 |  | 1.14% [at 12.7 µM] (inactive) | 
8 | CC(c1ccccc1)(c1ccccc1)c1ccncc1 |  | -28.4% [at 12.7 µM] (inactive) | 
9 | COc1ccccc1-n1c(-c2cccs2)nc2ccccc2c1=O |  | -22.8% (inactive) | 
10 | CCN(CC)c1ccc(N=Cc2c(O)n(CCc3ccc(OC)c(OC)c3)c(=O)[nH]c2=O)cc1 |  | -5.1% [at 12.7 µM] (inactive) | 
11 | O=C1NC(=O)N(Cc2ccccc2)C(=O)/C1=C\C=C\c1ccco1 |  | 2.97% [at 12.7 µM] (inactive) | 
12 | O=[N+]([O-])c1ccc(N2CCCCCC2)c2nonc12 |  | 94.8% (inactive) | 
13 | Cc1ccc(N)c(C(=O)c2ccc(Br)cc2)c1 |  |  | inactive; activator; fitted 10.691 uM
14 | CCCNC1=C(C)C(=O)C2=C(C1=O)C(COC(N)=O)[C@]1(OC)C3NC3CN21 (some centres not stated) |  |  | inactive
15 | O=c1[nH]c(=O)n(-c2cccc(F)c2)c(O)c1/C=C1\C=Nc2ccccc21 |  | -43.7% (inactive) | 
16 | CCOC(=O)c1cc(CC)sc1/N=C/C1C(=O)NC(=S)NC1=O |  | -21.4% [at 12.7 µM] (inactive) | 

Row | SMILES | Potency | activity change, negative = inhibition | outcome
17 | O=C1NC(=O)N(Cc2ccco2)C(=O)/C1=C\c1cccn1CCOc1ccc(Cl)cc1 |  | -27.2% [at 12.7 µM] (inactive) | 
18 | Cc1cccc(CN2C(=O)CN=C(c3ccccc3)c3ccccc32)c1 |  | 15.3% [at 12.7 µM] (inactive) | 
19 | COc1cccc(N2C(=O)NC(=O)/C(=C\c3cn(C)c4ccccc34)C2=O)c1 |  | 98.3% (inactive) | 
20 | COC1C(C)OC(OC2CC(C)(O)Cc3cc4c(c(O)c32)C(=O)c2c(O)cc3c(c2C4=O)OC2OC3(C)C(O)C(N(C)C)C2O)C(OC)C1(C)OC (configuration not stated) |  | 15.2% [at 12.7 µM] (inactive) | 
21 | Cc1cc2ccccn2c1C(C[N+](=O)[O-])c1c(F)cccc1Cl (configuration not stated) | 15.1 µM (active) |  | 
22 | Cc1ccccc1OCC(=O)N1CCN(CCc2ccccn2)CC1 |  | 1.52% [at 12.7 µM] (inactive) | 
23 | Cc1cccc(-c2nc(CN3C(=O)CN=C(c4ccccc4)c4ccccc43)c(C)o2)c1 |  | 48.3% [at 12.7 µM] (inactive) | 
24 | COc1ccc(CN2C(=O)NC(=O)/C(=C\c3ccco3)C2=O)cc1 |  | 50.6% (inactive) | 
25 | CN1/C(=C\C=C2C(=O)NC(=S)NC2=O)C(C)(C)c2ccccc21 |  | 105% (inactive) | 
26 | COCCNC(=O)Cn1cc(/C=C2\C(=O)NC(=O)N(c3ccccc3F)C2=O)c2ccccc21 |  | 3.63% (inactive) | 
27 | Nc1cc(Cl)c2nonc2c1[N+](=O)[O-] |  | 1.82% [at 12.7 µM] (inactive) | 
28 | Cc1ccc(-n2c(O)c(C=NCc3ccco3)c(=O)[nH]c2=S)cc1C |  | 19.8% (inactive) | 
29 | CCOC(=O)[C@]12Cc3cc(Cl)ccc3[C@H]1N(C(C)C)C(=O)c1ccccc12 | 21.3 µM (active) |  | 
30 | Nc1ccc2ccc3cccc[n+]3c2c1 |  | 258% (inactive) | 
31 | CC(C)N1C(=O)/C(=C/C=C/c2ccco2)C(=O)N(Cc2ccco2)C1=O |  | 22.6% [at 12.7 µM] (inactive) | 
32 | O=c1[nH]c(=S)n(-c2ccc(Cl)cc2)c(O)c1C=Nc1ccc(N2CCOCC2)cc1 |  | 15.9% (inactive) | 
